# Sampled rows, rich in hits. Any-hit rate of the full collection: about 8.7%.
# BAZ2B inh – blocks human BAZ2B; actives 4.4% (n = 360,000); AlphaScreen BAZ2B-H3K14Ac peptide displacement; Potency, µM (titrated, usually from 114 µM), for the others: at the top dose activity change, negative = inhibition, most hits filed as inhibitors; AID 504333; Q9UIF8; also: potency is read from the fitted curve at half-maximal effect; % is scaled to controls: 0 for no effect and ±100 for the full control effect; nearly all actives have a fitted effect of over 60% in size
#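 Multi-concentration screen (max 110 uM) measuring displacement of acetylated histone H3 peptide from BAZ2B by AlphaScreen, using 50 nM protein, 50 nM peptide and 10 ug/mL streptavidin donor plus Ni-chelate acceptor beads.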
# 12-LOX inh – blocks human arachidonate 12S-lipoxygenase. purified 12hLO, xylenol orange hydroperoxide absorbance. actives 1.1% (n = 580,000). Potency, µM (doses to about 108 µM), inactives show at the highest dose activity change, negative = inhibition, actives largely listed as inhibitors. AID 1671190; also: potency is read from the fitted curve at half-maximal effect; % is scaled to controls: 0 for no effect and ±100 for the full control effect
#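 Purified human 12hLO at 150 nM in 25 mM Hepes, 0.01% Triton X-100, pH 7.0, preincubated 15 min at room temperature with compound. Reaction started with 40 uM arachidonic acid, 30 min at room temperature. Hydroperoxide measured by Fe-xylenol orange, 573/405 nm absorbance ratio.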
# G9a inh-1 – blocks human histone lysine methyltransferase G9a; Q96KQ7; G9a H3K9 monomethylation, AlphaScreen, 2 h; Potency, µM (doses to about 102 µM), without a hit: at the top dose activity, negative = inhibition, actives largely listed as inhibitors; actives 8.8% (n = 350,000); AID 504332; also: potency is read from the fitted curve at half-maximal effect; % is scaled to controls: 0 for no effect and ±100 for the full control effect; nearly all actives have a fitted effect of over 75% in size
# Target sequence (Q96KQ7 913-1193 limits assumed): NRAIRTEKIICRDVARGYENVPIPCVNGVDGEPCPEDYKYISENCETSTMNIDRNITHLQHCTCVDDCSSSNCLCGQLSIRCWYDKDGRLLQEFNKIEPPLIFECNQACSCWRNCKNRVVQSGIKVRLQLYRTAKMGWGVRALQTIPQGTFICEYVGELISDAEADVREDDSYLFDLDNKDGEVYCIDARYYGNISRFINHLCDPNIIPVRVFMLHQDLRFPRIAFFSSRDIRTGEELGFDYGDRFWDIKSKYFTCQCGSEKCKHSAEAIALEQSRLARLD
#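 Using a bead-based AlphaScreen, monomethylated H3K9 product from 2 h room-temperature reactions (G9a 20 nM, peptide 500 nM, SAM 20 uM) was detected with 0.5 ug/mL rabbit anti-H3K9me1 antibody.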
# JMJD2A Tudor – inhibitors of human JMJD2A Tudor domain. O75164. AlphaScreen JMJD2A-Tudor / H3K4me3 peptide binding. Potency, µM (top dose mostly 114 µM), for inactives: at the highest dose activity change, negative = inhibition, hits mostly inhibitors. actives 4.4% (n = 390,000); also: potency is read from the fitted curve at half-maximal effect; % is scaled to controls: 0 for no effect and ±100 for the full control effect; nearly all actives have a fitted effect of over 50% in size
# Sfp PPTase inh – Sfp phosphopantetheinyl transferase inhibition. Q9F4F7. Biochemical Sfp PPTase activity, qHTS. Potency, µM, without a hit: largest response in the series, negative = inhibition, usual class: inhibitors. actives 3.5% (n = 310,000). AID 1490;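 also: the enzyme is Sfp with the accession as filed and its product quenches rhodamine fluorescence; potency is read from the fitted curve at half-maximal effect; 0% = enzyme reaction without inhibitor and -100% = no enzyme wells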
#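 Sfp 15 nM + cpd, 15 min RT; start w/ rhodamine-CoA 5 uM, BHQ-2-YbbR 12.5 uM (final); 50 mM Hepes pH 7.6, 10 mM MgCl2, 0.01% NP-40, 0.01% BSA; read 525/598 nm at 0 and 30 min.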
# HP1b binding inh – inhibitors of HP1-beta chromodomain binding to methylated histone tails; P83916; AlphaScreen HP1-beta / biotin-H3K9me3 peptide binding; Potency, µM (titrated, usually from 114 µM), inactives show at the highest dose activity change, negative = inhibition, most hits filed as inhibitors; actives 0.56% (n = 390,000); also: potency is read from the fitted curve at half-maximal effect; nearly all actives have a fitted effect of over 70% in size
# Target sequence (P83916 whole entry, looked up): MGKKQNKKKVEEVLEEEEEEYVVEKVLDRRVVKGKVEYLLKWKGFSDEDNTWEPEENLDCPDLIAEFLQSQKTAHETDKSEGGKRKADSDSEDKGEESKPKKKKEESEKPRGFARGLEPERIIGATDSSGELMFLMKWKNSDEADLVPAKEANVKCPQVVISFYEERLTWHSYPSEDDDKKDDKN
#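 AlphaScreen: HP1-beta (50 nM) preformed 30 min with biotin-H3(1-18)K9me3 peptide (50 nM) in PBS pH 7.4, 0.01% Tween-20. Compound added for 30 min at RT, then streptavidin donor/nickel chelate acceptor beads (10 ug/mL) for 30 min.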
# G9a inh-2 – inhibits human G9a histone lysine methyltransferase, hit confirmation | shares compounds with JMJD2A Tudor | G9a H3K9 monomethylation, AlphaScreen, 2 h | actives 89% (n = 370) | Potency, µM, hits mostly inhibitors | AID 588344; also: potency is read from the fitted curve at half-maximal effect; nearly all actives have a fitted effect of over 65% in size
# RGS4 inh – confirmation of human RGS4 inhibitors. actives 80% (n = 25). RGS4 GAP activity, Transcreener GDP fluorescence polarization. Potency, µM, usual class: inhibitors. shares compounds with JMJD2A Tudor
# Target sequence (P49798 whole entry, looked up): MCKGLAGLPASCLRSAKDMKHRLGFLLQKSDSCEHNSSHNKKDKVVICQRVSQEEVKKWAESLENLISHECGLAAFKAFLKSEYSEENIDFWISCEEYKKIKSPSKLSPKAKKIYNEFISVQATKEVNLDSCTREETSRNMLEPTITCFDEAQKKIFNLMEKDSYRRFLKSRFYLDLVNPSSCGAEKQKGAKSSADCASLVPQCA
# * marks the source's active call; other numbers are inactive results; ? = inconclusive; nt = no result given; [ ] = dose if it differs, or a comment. Calls follow the shape of the dose curve; as a rule, active = well fitted curve in the direction sought with a large enough effect; inconclusive = small, poorly fitted or top-dose-only effect, or another doubt; inactive = no such curve, though single readings can be large; an effect the other way counts as inactive or inconclusive.
SMILES,BAZ2B inh,12-LOX inh,G9a inh-1,JMJD2A Tudor,Sfp PPTase inh,HP1b binding inh,G9a inh-2,others
CCCn1cnc2cc(NCc3ccccc3OCC)ccc21,40µM*,-16%,1.8µM*,56µM*,nt,?,2.6*,
Cc1ccc(C)c(OCC(=O)NC(Cc2c[nH]c3ccccc23)C(=O)O)c1 (stereo not drawn),?,?,nt,-12%,-5%,27%,nt,
CC(c1nnc(-c2cccs2)o1)N(C)Cc1ccc(Br)cc1 (stereo not drawn),nt,-8%,nt,nt,nt,nt,nt,
O=C(Nc1c(C(=O)NC2CCCCC2)cnn1-c1ccccc1)c1ccccc1,nt,-24%,nt,nt,nt,nt,nt,
Cc1cc(C(=O)NCc2ccnc(N3CCCC3)c2)on1,nt,-1%,nt,nt,nt,nt,nt,
O=C(CCc1ncc(-c2ccccc2)o1)Nc1ccn[nH]1,nt,27%,nt,nt,nt,nt,nt,
Cn1nnnc1SCC(=O)Nc1ccc(Br)cc1Cl,-24%,3%,2µM*,9%,4%,43%,?,
C=CCOc1c(Cl)cc(CNc2ccc(N(C)C)cc2)cc1OC,25µM*,?,1.8µM*,18µM*,3.5µM*,16µM*,5.6*,
OCCCCNc1cccc2ccccc12,?,?,?,?,-25%,-20%,5.6*,
CCN(CC)CCOC(=O)c1ccc(NC(=O)c2cn(-c3ccccc3)nc2-c2cccs2)cc1,-32%,?,-44%,-22%,?,2%,nt,RGS4 inh=21*
CCOc1ccc(CNc2ccc3c(c2)nc(C)n3C)cc1,-9%,-2%,1.6µM*,-35%,6%,-10%,6.3*,
COc1ccc(/C=C/c2nc(=O)c3ccccc3o2)cc1,nt,-4%,nt,nt,nt,nt,nt,
CCN(CC)c1ccc(NC(=O)COC(=O)CCC(=O)c2ccc(F)cc2)cc1,?,?,1.6µM*,-35%,-4%,-21%,1.6*,
Cc1cc(C(=O)COC(=O)/C=C/c2cccc(F)c2)c(C)n1C,7%,-10%,?,-7%,-3%,-21%,nt,
CC(=O)N1CCCC(C(=O)N2CCC3(CC2)C(=O)N(C)c2ccccc23)C1 (stereo not drawn),nt,-3%,nt,nt,nt,nt,nt,
COc1ccc(NS(=O)(=O)c2cccc(C(=O)N3CCN(Cc4ccc5c(c4)OCO5)CC3)c2)cc1,-23%,-22%,?,-20%,nt,19%,nt,
Cn1ccnc1CN[C@@H]1CO[C@H](CNC(=O)c2ccc(F)cc2)[C@H]1O,nt,22%[176 µM],nt,nt,nt,nt,nt,
Cc1nnc(C)c2c(C)n(-c3ccccc3)c(C)c12,-10%,0%,-16%,?,-4%,-7%,nt,
O=S(=O)(N[C@@H]1CCOC[C@H]1O)c1cccc(C(F)(F)F)c1,nt,16%,nt,nt,nt,nt,nt,
O=C(Sc1nnnn1C1CCCCC1)c1cccs1,?,nt,?,nt,35µM*,nt,0.71*,
c1ccc(-n2nnnc2SCc2cn3ccccc3n2)cc1,?,5%,?,-29%[57.1 µM],-28%,-14%,28*,
CNC(=O)NC(=O)CSc1ccc(S(=O)(=O)N2CCOCC2)cn1,-3%,?,?,2%,nt,47%,5*,
COC[C@@H]1CN(S(=O)(=O)c2ccc(C)cc2C)C[C@H]1C(N)=O,nt,-3%,nt,nt,nt,nt,nt,
CCCCn1cnc2cc(NCc3ccc(OCC)cc3)ccc21,22µM*,-11%,2.5µM*,40µM*,nt,?,6.5*,
Cc1ccc(NC(=O)C2C3C=CC4(O3)C2C(=O)N(CCN2CCOCC2)C4C(=O)NC2CCCCC2)cc1C (stereo not drawn),0%,6%,?,-17%,17%,-13%,nt,
SMILES,BAZ2B inh,12-LOX inh,G9a inh-1,JMJD2A Tudor,Sfp PPTase inh,HP1b binding inh,G9a inh-2,others
CCOc1ccccc1CN1CCC(N2CCCC(C(=O)NC3CC3)C2)CC1 (stereo not drawn),nt,83%,nt,nt,nt,nt,nt,
CC(C)n1cnc2cc(NCc3ccco3)ccc21,-33%[57.1 µM],-1%,?,?,-18%,3%,14*,
O=C(COc1ccc(Cl)cc1)Nc1sc2c(c1C(=O)Nc1cccc(Cl)c1)CCCC2,?,?,1.8µM*,71µM*,nt,?,3.6*,
COc1ccccc1N1CCN(C(=O)c2cc(C)no2)CC1,nt,-16%,nt,nt,nt,nt,nt,
CCn1c(SC(C)C(=O)Nc2ccc3c(c2)OCO3)nc2ccc(Br)cc2c1=O (stereo not drawn),nt,-4%,nt,nt,nt,nt,nt,
Cc1nc(NC(=O)CSc2ccccc2N)sc1C,-39%,-29%[57.4 µM],?,-18%,-21%,1%,18*,
COc1ccc(NC(=O)C2CC(=O)n3cnnc3S2)cc1 (stereo not drawn),-34%,0%,?,11µM*,56µM*,-66%,0.18*,
COc1cccc(NC(=O)C2CC(=O)n3cnnc3S2)c1 (stereo not drawn),?,?,0.63µM*,18µM*,45µM*,-75%,0.18*,
O=C(CSc1cn[nH]n1)Nc1cccc(C(=O)O)c1,-32%,3%,0.71µM*,8.9µM*,35µM*,18µM*,1.3*,
Cc1ccc2[nH]c(-c3ccc(Cl)cc3)c(C#N)c2c1,nt,-10%,nt,nt,nt,nt,nt,
CCN(CC1CCCN(CCc2cccc(F)c2)C1)C(=O)CCc1ccccn1 (stereo not drawn),nt,2%,nt,nt,nt,nt,nt,
CCN(CC(=O)Nc1ccc(N2CCOCC2)cc1)Cc1nc2ccccc2c(=O)[nH]1,-13%[57.1 µM],-11%,-50%,-26%,?,43%,nt,
COc1ccc2[nH]cc(CCNc3ncnc4ccc(-c5ccoc5)cc34)c2c1,nt,-11%,-47%[0.501 µM],nt,3%,nt,nt,RGS4 inh=?
CCN1c2ccccc2NC2N=C(OC)C(c3ccccc3)C21 (stereo not drawn),45µM*,nt,?,50µM*,3%,?,11*,
Cc1cccc(C(=O)Nc2cc3c(cc2N2CCOCC2)n(C)c(=O)n3C)c1,-32%,-12%,-2%[59 µM],-7%,nt,6%,nt,
Oc1ccccc1/C=N/N1CCCCC1,nt,-2%,-31%,-31%,0%,17%,nt,
COc1cccc(C(=O)Nc2ccc(N(C)C)cc2)c1OC,50µM*,?,?,56µM*,1%,?,7.1*,
CCN(CC)c1ccc(NC(=O)CN2CCN(CC(=O)Nc3ccc(F)cc3)CC2)cc1,?,-17%,2.2µM*,?,-12%,?,2.8*,
CCNC(=O)NC(=O)CSc1nc(C)c(C)n1C1CCCC1,nt,15%,nt,nt,nt,nt,nt,
Cn1c(SCC(=O)NCc2ccco2)nnc1-c1ccc2c(c1)OCCO2,nt,3%,nt,nt,nt,nt,nt,

# Screening data deposited in PubChem BioAssay by National Center for Advancing Translational Sciences (NCATS).
